# SARS PLP yeast – inhibitors of SARS-CoV papain-like protease in yeast | S. cerevisiae expressing SARS-CoV PLpro, growth rescue | Potency, µM (top dose mostly 32.9 µM), for inactives: top-dose activity, positive = growth rescue, usual class: activators | actives 0.19% (n = 330,000) | AID 485353; calls by dose curve; also: 0% is about no effect; nearly all actives have a fitted effect of over 55% in size
# AMA1 RON2 block – AMA1-RON2 (P. falciparum) interaction inhibition | Potency, µM (highest dose often 58.2 µM), without a hit: at the top dose activity change, negative = inhibition, usual class: inhibitors | AID 720542 | actives 0.2% (n = 360,000) | AlphaScreen AMA1-biotinylated RON2 peptide binding;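 also: 0% = vehicle wells and -100% = peptide control; nearly all actives have a fitted effect of over 45% in size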
#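 AMA1 (3D7) with his tag at 25 nM final met compounds first, then biotinylated RON2 peptide at 25 nM; detection used donor plus acceptor beads, 10 µg/mL apiece, read by AlphaScreen after 30 min at room temperature.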
# Pf growth 48h – P. falciparum growth inhibition at 48 hours (one generation) | P. falciparum luciferase growth in erythrocytes, 48 h | Potency, µM (series often up to 28.7 µM), for the others: at the top dose activity change, negative = inhibition, usual class: inhibitors | actives 5.9% (n = 310,000); also: % is scaled to controls: 0 for no effect and ±100 for the full control effect
#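 Luminescence readout; reporter = integrated firefly luciferase in P. falciparum. RBC culture at 2% hematocrit, 0.1% parasitemia final, 37 C/5% CO2; decreased signal taken as growth inhibition.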
# Pf growth 96h – inhibits malaria parasite growth, 96 h | P. falciparum luciferase reporter growth, 96 h | Potency, µM (top dose mostly 28.7 µM), without a hit: at the top dose activity change, negative = inhibition, hits mostly inhibitors | actives 6.9% (n = 320,000) | AID 504834; also: % is scaled to controls: 0 for no effect and ±100 for the full control effect
#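 96 h incubation, 37 C, 5% CO2, of luciferase-reporter P. falciparum-infected RBCs (2% hematocrit, 0.05% parasitemia final) with test compounds; endpoint luminescence.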
# Active calls of the source: *; ? = inconclusive; / = no result shown; [ ] = dose if it differs, or a comment. Most compounds without a hit are left out; they make up all but 9.4% or so of the library. Unless noted, calls follow the shape of the dose curve; as a rule, active = well fitted curve in the direction sought with a large enough effect; inconclusive = small, poorly fitted or top-dose-only effect, or another doubt; inactive = no such curve, though single readings can be large; an effect the other way counts as inactive or inconclusive. Potency is read from the fitted curve at half-maximal effect.
SMILES,SARS PLP yeast,AMA1 RON2 block,Pf growth 48h,Pf growth 96h
Nc1nc2ccc(O)cc2s1,-31%,13%,2%,10µM*
Cc1cc(CNCc2cn(C)nc2-c2ccc(Oc3ccccc3)cc2)on1,-1%,-8%,?,12µM*
N=c1c(C(=O)NCCN2CCOCC2)cc2c(=O)n3ccccc3nc2n1Cc1ccc(F)cc1,1%,51%,9.3µM*,10µM*
Cc1ccccc1C(=O)NNC(=O)C1CCCN(c2ncccn2)C1 (stereo not drawn),-4%,15%,-12%,55%
CCCNC(=O)CN(C)S(=O)(=O)c1c(C)cc(C)cc1C,-3%,-6%,7.4µM*,10µM*
COC(=O)c1cc(Cl)c(NC(=O)c2cc(OC)c(OC)c(OC)c2)cc1OC,-1%,10%,18%,11%
CCC(=O)N1CCc2cc(Br)cc(S(=O)(=O)CCC(=O)NCc3ccco3)c21,-7%,-3%,8.3µM*,/
CCC(C)(C)n1nnnc1C(c1ccc(OC)c(OC)c1)N1CCN(c2cccc(OC)c2)CC1 (stereo not drawn),8%,-8%,7.4µM*,41%
Cc1cc(C(F)(F)F)cc(NNC(=O)NC(=O)c2ccccc2Cl)n1,1%,101%,38%,48%
CCCCCCOC(=O)C(C#N)c1nc2ccccc2nc1N1CCCCC1 (stereo not drawn),1%,-18%,43%,0%
CCCn1c2ccccc2c2cnn(CC(=O)OC)c(=O)c21,3%,0%,/,?
Cc1ccn2cc(CCNS(=O)(=O)c3ccc4c(c3)OCCO4)nc2c1,2%,3%,14%,23%
CCOC(=O)c1cc2[nH]c3ccccc3c2[n+](-c2ccc([N+](=O)[O-])cc2)c1N,0%,0%[2.32 µM],3.7µM*,?
COC(=O)CCC(=O)OC1(C)C(=O)C=C2C=C(C3CC3)N(Cc3ccccc3)C=C2C1=O (stereo not drawn),1%,4%,?,?
[O-][n+]1ccccc1SCc1ccccc1,-2%,-3%,?,58%
CS(=O)(=O)N1CCCC(C(=O)NCCCN2CCC(Cc3ccccc3)CC2)C1 (stereo not drawn),1%,-2%,26%,0%
COCCN=C1Sc2nc3cc(C)c(C)cc3cc2CN1Cc1cccs1,4%,-5%,10µM*,?
COc1cc(C(CCN2CCCCC2)c2c(OC)cc(OC)c3c(-c4ccccc4)cc(=O)oc23)cc(OC)c1OC (stereo not drawn),1%,-18%,10µM*,5.9µM*
CC(C)C[C@@H](COCc1cccc(Cl)c1)N1CCN(C(=O)c2cccc(C(F)(F)F)c2)CCC1=O,/,4%,/,/
O=C(Cn1cnc2ccccc21)N1CCc2ccccc21,0%,0%,-12%,3%
O=C(C1COc2ccccc2O1)N1CCN(c2nc3ccc([N+](=O)[O-])cc3s2)CC1 (stereo not drawn),0%,6%,8%,24%
CN(C)c1nc(OCCNC(=O)Nc2ccc(Cl)cc2)nc(N(C)C)n1,0%,8%,-8%,?
CC(=O)Nc1ccc(NC(=O)c2ccco2)cc1,-4%,-19%,90%,/
COc1ccc(/C(C)=N/NC(=O)c2ccccc2N)cc1,0%,6%,?,3.7µM*
CC(NCC(O)COCCC12CC3CC(CC(C3)C1)C2)c1ccccc1 (stereo not drawn),0%,-7%,5.2µM*,30%
SMILES,SARS PLP yeast,AMA1 RON2 block,Pf growth 48h,Pf growth 96h
CCCCSc1nc2sc3c(c2c(=O)n1-c1ccc(C)cc1)CCN(C)C3,0%,-1%,?,?
O=C(CCS(=O)(=O)c1cccc2nonc12)Nc1cccc2c1CCCC2,-4%,-7%,-10%,/
Cc1ccc(NC(=O)CSc2nnc(CCCCCNC(=O)OC(C)(C)C)o2)c(C)c1,10%,7%,-14%,13µM*
Cc1nn(Cc2c(Cl)cccc2Cl)c(C)c1NC(=O)c1cnn2c(C(F)F)cc(-c3ccccc3)nc12,-3%,4%,?,2.6µM*
CCSc1c(C(=O)NC)ccc2c1C(=O)c1ccccc1C2=O,1%,-5%,-9%,15µM*
COc1ccc(CNC(=O)CCC(=O)c2ccccc2)cc1,-4%,-2%,15µM*,-28%
CCCNC(=O)Cn1c2ccccc2c2nc(=O)cc(C)n21,5%,-2%,/,8.3µM*
Cc1ccc(NC(=O)C(=O)NCc2ccc(/C=C(/C#N)C(=O)NCc3cccnc3)o2)cc1,-1%,2%,69%,?
CC(C)[N+](C)(CCOC(=O)C1c2ccccc2Oc2ccccc21)C(C)C,0%,-15%,?,0.015µM*
O=C1CSC(c2cn(-c3ccccc3)nc2-c2ccccc2)N1Cc1ccco1 (stereo not drawn),?,-16%,13µM*,2.9µM*
CC(C(=O)OCC(=O)c1ccc(Br)cc1)N1C(=O)C2C3CCC(C3)C2C1=O (stereo not drawn),3%,10%,24%,12µM*
CN(C)c1ccc(NS(=O)(=O)c2cc3c4c(c2)CC(=O)N4CCC3)cc1,2%,-12%,-26%,?
COc1ccc(C(O)(CC(C)C)C(CN2CCOCC2)c2ccccc2)cc1 (stereo not drawn),-2%,-3%,12µM*,?
COc1ccc(CC(=O)OCC(=O)c2c[nH]c3ccccc23)cc1,-3%,5%,8.3µM*,-112%
CCOc1cc(C)c(C(C)C)cc1S(=O)(=O)N1CC(C)OC(C)C1 (stereo not drawn),-1%,1%,13µM*,/
Cc1cccn2c(=O)c3cc(C(=O)NCCc4ccccc4)c(=N)n(Cc4ccco4)c3nc12,1%,9%,1.5µM*,?
Cc1ccc(-n2c(SCc3ccc(C#N)cc3)nnc2-c2ccccn2)cc1,-3%,7%,?,10µM*
O=C(NCCCN1CCCC1)c1ccc2c(c1)N(Cc1ccccc1F)C(=O)c1ccccc1S2=O (stereo not drawn),22%,3%,?,1%
CC(C)C(c1nnnn1C1CCCCC1)N1CCc2ccccc21 (stereo not drawn),5%,-4%,12µM*,/
Cc1sc2ncnc(N3CCN(Cc4ccccc4)CC3)c2c1-c1ccc(F)cc1,-4%,-2%,13µM*,13µM*
CCN1CCc2c(sc(NC(=O)COc3ccccc3)c2C(=O)OC)C1,-2%,-3%,15µM*,0%
CCC1(C(=O)OC)NC(c2ccco2)C2C(=O)N(c3ccccc3)C(=O)C21 (stereo not drawn),7%,7%,9%,-21%
Cc1ccc2c(=O)n3c(nc2c1)C(Cc1ccc(O)cc1)NC(=O)c1ccc(Cl)cc1-3 (stereo not drawn),-2%,/,/,/
O=S(=O)(c1ccccc1F)N1CCN(C(=S)NCc2ccccc2)CC1,0%,-6%,3.7µM*,2.6µM*
COc1cc(SSc2cc(OC)cc([N+](=O)[O-])c2N)c(N)c([N+](=O)[O-])c1,-19%,?,?,9.3µM*
O=C(CNS(=O)(=O)c1ccccc1)OCC(=O)c1c[nH]c2ccccc12,-28%,8%,8.3µM*,4.1µM*

# Screening results deposited in PubChem by National Center for Advancing Translational Sciences (NCATS).
